Sampled rows, rich in hits. Any-hit rate of the full collection: about 9.4%.
SARS PLpro yeast = SARS-CoV PLP inhibition in yeast. S. cerevisiae expressing SARS-CoV PLpro, growth rescue. AID 485353. Potency, µM (highest dose often 32.9 µM), without a hit: top-dose activity, positive = growth rescue, actives largely listed as activators. 0.19% of 330,000 active; calls by dose curve; further: 0% is about no effect; nearly all actives have a fitted effect of over 55% in size
AMA1 RON2 block = disrupts binding of P. falciparum AMA1 to RON2; AlphaScreen AMA1-biotinylated RON2 peptide binding; Potency, µM (series often up to 58.2 µM), inactives show top-dose activity change, negative = inhibition, hits mostly inhibitors; 0.2% of 360,000 active; AID 720542;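 further: 0% = vehicle wells and -100% = peptide control; nearly all actives have a fitted effect of over 45% in size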
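AMA1 (3D7) with his tag at 25 nM final met compounds first, then biotinylated RON2 peptide at 25 nM; detection used donor plus acceptor beads, 10 µg/mL apiece, read by AlphaScreen after 30 min at room temperature.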
Pf growth 96h = inhibits malaria parasite growth, 96 h; P. falciparum luciferase reporter growth, 96 h; Potency, µM (titrated, usually from 28.7 µM), for inactives: top-dose activity change, negative = inhibition, hits mostly inhibitors; 6.9% of 320,000 active; AID 504834; further: on the % scale 0 is the no-effect control and ±100 the full control effect
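Readout is luminescence from an integrated firefly luciferase in P. falciparum. Red cells, 2% hematocrit and 0.05% parasitemia final, were cultured with compound through two parasite generations (96 hours) at 37 C, 5% CO2.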
Pf growth 48h = inhibits P. falciparum growth in the first generation, 48 h; AID 504832; 5.9% of 310,000 active; Potency, µM (highest dose often 28.7 µM), inactives show at the highest dose activity change, negative = inhibition, hits mostly inhibitors; P. falciparum luciferase growth in erythrocytes, 48 h; further: on the % scale 0 is the no-effect control and ±100 the full control effect
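Luciferase-expressing parasites in RBCs, 2% Hct / 0.1% parasitemia final; RPMI 1640 + 0.5% Albumax; 37 C, 5% CO2, one generation; luminescence read-out, lower signal = inhibition.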
An asterisk follows results filed as active; ? = inconclusive; . = no result given; [ ] = another dose, or the depositor's remark. Unless noted, the call rests on the fitted dose curve; in most records, active means well fitted curve in the direction sought with a large enough effect; inconclusive means small, poorly fitted or top-dose-only effect, or another doubt; inactive means no such curve, though single readings can be large; an effect the other way counts as inactive or inconclusive. Potency means the concentration at half of the fitted maximal effect.

SMILES | SARS PLpro yeast | AMA1 RON2 block | Pf growth 96h | Pf growth 48h
Cc1cc([N+](=O)[O-])ccc1Nc1nc2ccccc2n2cnnc12 | 0% | 14% | -10% | 6%[0.00184 µM]
FC(F)(F)c1cccc(N2Cc3ccccc3C2)c1 | -4% | 1% | 46% | 13µM*
Cc1ccc(/C=C/C(=O)O)cc1S(=O)(=O)N(CCO)CCO | 23% | 14% | 9.3µM* | -12%
CCn1cc(S(=O)(=O)c2ccc(OC)cc2)c(=O)c2cc(F)c(N3CCN(C)CC3)cc21 | 8% | 0% | 8.3µM* | 4%
COCCN(C(=O)CCC(=O)Nc1ccccn1)C(C(=O)NCCC(C)C)c1ccc(F)cc1 (stereo unspecified) | 1% | 2% | -21% | 22%
C(=N\Nc1nc2ccccc2[nH]1)/c1ccc2ncccc2c1 | -1% | 37% | ? | 0.15µM*
CC(C)CN(C(=O)COC(=O)C12CC3CC(CC(O)(C3)C1)C2)c1c(N)n(Cc2ccccc2)c(=O)[nH]c1=O | . | 11% | . | .
Cc1occc1-c1nnc(SCC(=O)NCc2cccs2)n1CC1CCCO1 (stereo unspecified) | 5% | 4% | 5.2µM* | ?
CCOC(=O)c1c(C)[nH]c(C)c1S(=O)(=O)Nc1ccc(CN2CCCCC2)cc1 | 3% | -8% | 5.9µM* | ?
Cc1c(Cl)c(=O)oc2cc(OP(=O)(OCCCl)OCCCl)ccc12 | . | . | ? | 13µM*
CC(C)N(CC#CCC(O)(c1ccccc1)c1ccccc1)CCO | 0% | -16% | ? | -30%
Cc1ccc(Cl)cc1N1CCN(c2cccc[n+]2C)CC1 | -4% | -16% | 0.74µM* | 4.1µM*
COc1ccc(C)cc1NC(=O)C(Sc1nnc(Nc2cc(C)ccc2OC)s1)c1ccccc1 (stereo unspecified) | 17% | -1%[11.6 µM] | 10µM* | 0%
COc1cccc(N(CC(=O)Nc2ccccc2C(=O)N2CCCC2)S(C)(=O)=O)c1 | 0% | 1% | ? | -13%
CCOC(=O)c1c(NC(=O)CSc2nnnn2-c2ccccc2)sc2c1CC(C)(C)NC2(C)C | 4% | 3% | 2.6µM* | 6.6µM*
CCOC(=O)C1CCCN(C(=O)c2ccc(NC(=O)CC3SC(N4CCCC4)=NC3=O)cc2)C1 (stereo unspecified) | -5% | -1% | ? | 10µM*
C#CCOc1ccccc1/C=N/NC(=O)c1ccccc1OCc1ccccc1 | -2% | 25% | 10µM* | ?
O=C(CN1CCN(C(C(=O)Nc2cc(C(F)(F)F)ccc2Cl)c2ccccc2)CC1)NC1CC1 (stereo unspecified) | . | -4% | . | .
COc1ccc(C(=O)OCC(=O)c2ccc(CNC(C)=O)s2)cc1 | 0% | -14% | ? | 23%
Cc1cc(N)n(-c2ccc(C(=O)O)cc2)n1 | 0% | -9% | ? | 15%
O=C(/C=C/Nc1ccccc1O)c1ccco1 | -3% | 73% | 15% | 71%
CC(=O)c1ccc(NC(=O)CN2CCC(NC(=O)c3ccccc3C)CC2)cc1 | . | 7% | . | .
COc1cc(OC)c2ccc(=O)oc2c1C(CCN1CCCC1)c1ccc(N(C)C)cc1 (stereo unspecified) | -1% | -22% | ? | ?
CC1CCCCC1NC(=O)CCCCCn1c(=S)[nH]c2ccccc2c1=O (stereo unspecified) | -2% | 91% | ? | ?
COc1ccc(C2C=C(c3ccc(C)cc3)Nc3ncnn32)cc1 (stereo unspecified) | -14% | -1% | -4%[5.75 µM] | 12µM*
SMILES | SARS PLpro yeast | AMA1 RON2 block | Pf growth 96h | Pf growth 48h
O=C(c1cc(Sc2ccc(Cl)cc2)nc2ccccc12)N1CCN(c2ccccn2)CC1 | -17% | -23% | 57% | 12µM*
Cc1ccc(S(=O)(=O)Oc2ccc(/C=C(/NC(=O)c3ccccc3)C(=O)O)cc2)cc1 | 0% | -11% | 7% | -18%
COc1cccc(C(C(=O)NC2CCCCC2)N(CCN2CCOCC2)C(=O)C2COc3ccccc3O2)c1 (stereo unspecified) | 0% | -10% | 0% | -30%
O=C(C1CC1)N1c2ccccc2Sc2ccccc21 | 3% | 6% | 26% | 12µM*
COc1cc(/C=C/C(=O)OCC(=O)Nc2ccc(S(=O)(=O)N3CCCC3)cc2)ccc1O | 10% | -19% | 9.3µM* | ?
O=C(CSc1ccc([N+](=O)[O-])cc1)c1ccccc1 | . | 0% | . | .
Cc1nnc(SC(=O)N2c3ccccc3Sc3ccccc32)s1 | 18% | -17% | . | 10µM*
COC(=O)c1ccc(NC(=O)CSc2nnc(C)n2-c2ccccc2)cc1 | . | -14% | -12% | -4%
COc1ccc(/C=N/Nc2cc(N3CCCC3)nc(N3CCCC3)n2)cc1 | -7% | ? | ? | ?

Screens from PubChem BioAssay.
